# Laboratory results published in ChEMBL document CHEMBL3988442, “University of Dundee, Small-Polar-MMV Screening Library” (2021).
# For some assays here: Entries with a potency or affinity are not part of this list.
# Tests used:
# Set-up in all cases: scale not given: direction of the effect not stated beside the values
# [1] = biological target: Protein translocase subunit SecA (Escherichia coli (strain K12)) (UniProt P10408); test: Assay to Identify E. coli SecA ATPase Inhibitors; type: functional; conditions: 30 µM
# [2] = biological target: T1, Ubiquitin-activating enzyme e1, putative (Leishmania donovani (strain BPK282A1)) (UniProt E9BSI1); test: Leishmania donovani Ubiquitin Activating Enzyme (LdE1); type: functional; conditions: 30 µM
# T1 sequence (whole entry): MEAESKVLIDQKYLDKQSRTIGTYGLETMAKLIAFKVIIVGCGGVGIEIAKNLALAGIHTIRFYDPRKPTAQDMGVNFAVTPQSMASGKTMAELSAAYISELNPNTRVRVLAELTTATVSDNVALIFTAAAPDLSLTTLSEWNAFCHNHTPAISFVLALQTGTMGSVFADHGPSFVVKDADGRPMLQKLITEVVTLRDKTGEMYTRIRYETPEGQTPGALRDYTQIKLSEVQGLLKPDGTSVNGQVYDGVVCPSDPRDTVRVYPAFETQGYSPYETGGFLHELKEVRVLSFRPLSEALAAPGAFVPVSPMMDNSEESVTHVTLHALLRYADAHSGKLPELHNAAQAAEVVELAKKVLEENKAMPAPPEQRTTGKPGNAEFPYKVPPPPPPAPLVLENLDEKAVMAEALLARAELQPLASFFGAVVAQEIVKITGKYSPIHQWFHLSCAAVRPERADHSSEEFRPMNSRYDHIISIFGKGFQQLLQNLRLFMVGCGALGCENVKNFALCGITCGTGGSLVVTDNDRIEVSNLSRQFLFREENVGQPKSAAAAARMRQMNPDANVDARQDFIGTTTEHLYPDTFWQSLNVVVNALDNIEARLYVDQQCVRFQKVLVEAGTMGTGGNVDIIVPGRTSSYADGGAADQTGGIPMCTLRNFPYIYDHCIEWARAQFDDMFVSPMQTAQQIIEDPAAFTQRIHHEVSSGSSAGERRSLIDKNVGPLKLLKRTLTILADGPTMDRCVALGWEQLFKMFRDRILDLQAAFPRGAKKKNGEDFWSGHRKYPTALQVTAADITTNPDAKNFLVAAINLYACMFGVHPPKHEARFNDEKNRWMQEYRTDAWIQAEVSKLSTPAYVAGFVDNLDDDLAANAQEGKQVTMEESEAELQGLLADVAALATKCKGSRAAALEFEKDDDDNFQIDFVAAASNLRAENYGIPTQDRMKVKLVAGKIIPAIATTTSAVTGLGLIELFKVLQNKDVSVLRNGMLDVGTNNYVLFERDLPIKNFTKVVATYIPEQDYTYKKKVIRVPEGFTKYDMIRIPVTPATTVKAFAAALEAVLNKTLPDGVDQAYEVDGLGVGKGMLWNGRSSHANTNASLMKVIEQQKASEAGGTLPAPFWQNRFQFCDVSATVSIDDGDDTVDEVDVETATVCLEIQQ
# [3] = biological target: AMP-activated protein kinase, AMPK (Homo sapiens) (UniProt P54646+O43741+P54619+Q9UGJ0+Q9Y478+Q13131+Q9UGI9); test: AMP-dependent Kinase enzyme assay. An in vitro enzyme assay that detects ADP turnover that is directly proportional to AMPK activity. This uses naive AMPK that is activated during the assay with MK-8722; type: functional; conditions: 30 µM
# [4] = biological target: Sialic acid-binding Ig-like lectin 9 (Homo sapiens) (UniProt Q9Y336); test: Hs-Siglec9 ALPHAscreen SOP 20170721; conditions: 10 µM
# Trypanosoma cruzi = test: Trypanosoma cruzi phosphomannomutase and mannose-1-phosphate guanylyltransferase assay; type: functional; conditions: 10 µM
# [5] = biological target: T2, Arginase-2, mitochondrial (Homo sapiens) (UniProt P78540); test: in vitro enzyme assay to detect the production of urea directly proportional to the activity of Arginase II; type: functional; conditions: 33.3 µM; also: in the data most compounds retested in dose-response had high values
# T2 sequence (whole entry): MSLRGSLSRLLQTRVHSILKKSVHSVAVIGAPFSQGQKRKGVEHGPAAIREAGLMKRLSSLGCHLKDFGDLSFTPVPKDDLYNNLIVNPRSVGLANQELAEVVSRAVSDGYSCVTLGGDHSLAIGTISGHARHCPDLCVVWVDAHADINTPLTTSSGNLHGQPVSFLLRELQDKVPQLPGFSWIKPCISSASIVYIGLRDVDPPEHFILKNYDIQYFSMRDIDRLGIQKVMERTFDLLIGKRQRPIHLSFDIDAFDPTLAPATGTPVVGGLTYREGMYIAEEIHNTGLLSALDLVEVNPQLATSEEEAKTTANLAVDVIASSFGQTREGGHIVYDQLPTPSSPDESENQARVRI
# [6] = biological target: T3, Proteasome subunit beta (Trypanosoma cruzi) (UniProt O96673); test: Trypanosoma cruzi proteasome chymotrypsin-like activity (TcProtChymo) assay.; also: in the data most compounds retested in dose-response had high values; type: functional; conditions: 9.37 µM
# T3 sequence (whole entry): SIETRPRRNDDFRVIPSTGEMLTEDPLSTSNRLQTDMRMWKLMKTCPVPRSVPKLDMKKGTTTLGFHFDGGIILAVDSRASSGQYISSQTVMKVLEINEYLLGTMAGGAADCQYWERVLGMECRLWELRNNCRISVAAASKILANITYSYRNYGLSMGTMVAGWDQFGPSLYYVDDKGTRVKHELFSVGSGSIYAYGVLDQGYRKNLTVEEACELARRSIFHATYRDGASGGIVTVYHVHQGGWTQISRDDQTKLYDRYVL
# Homo sapiens = species: Homo sapiens; test: To identify inhibition of the IFN signalling (Jak-Stat) pathway via expression of an eGFP reporter gene under the control of an IFN-stimulated response element (ISRE) containing MxA promoter.; type: functional; conditions: 30 µM
# [7] = biological target: T4, Tyrosyl-tRNA synthetase, putative (Trypanosoma cruzi (strain CL Brener)) (UniProt Q4DSP6); test: Trypanosoma cruzi tyrosyl tRNA synthetase (TcYRS) _High Tyrosine SOP; type: functional; conditions: 30 µM; also: in the data most compounds retested in dose-response had high values
# T4 sequence (whole entry): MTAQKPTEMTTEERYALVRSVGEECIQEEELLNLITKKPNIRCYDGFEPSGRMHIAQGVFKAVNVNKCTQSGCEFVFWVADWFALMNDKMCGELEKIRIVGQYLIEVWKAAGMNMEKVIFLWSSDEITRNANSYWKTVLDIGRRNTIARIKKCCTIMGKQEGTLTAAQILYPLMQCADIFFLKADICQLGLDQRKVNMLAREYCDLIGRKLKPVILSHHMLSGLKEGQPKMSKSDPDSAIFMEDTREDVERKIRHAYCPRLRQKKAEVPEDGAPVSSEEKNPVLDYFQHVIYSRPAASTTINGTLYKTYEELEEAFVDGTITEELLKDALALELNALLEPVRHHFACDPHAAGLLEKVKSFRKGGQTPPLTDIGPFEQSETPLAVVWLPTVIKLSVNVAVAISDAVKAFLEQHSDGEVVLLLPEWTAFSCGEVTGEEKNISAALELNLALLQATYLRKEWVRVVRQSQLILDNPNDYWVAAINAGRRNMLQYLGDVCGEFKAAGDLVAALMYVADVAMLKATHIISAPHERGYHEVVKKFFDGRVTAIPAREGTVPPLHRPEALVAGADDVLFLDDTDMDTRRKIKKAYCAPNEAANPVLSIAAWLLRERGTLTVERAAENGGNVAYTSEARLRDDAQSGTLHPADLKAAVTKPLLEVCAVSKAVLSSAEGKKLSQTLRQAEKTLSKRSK
# [8] = biological target: T4, Tyrosyl-tRNA synthetase, putative (Trypanosoma cruzi (strain CL Brener)); test: Trypanosoma cruzi tyrosyl tRNA synthetase (TcYRS) SOP; type: functional; conditions: 30 µM
# [9] = biological target: Chromo domain-containing protein 1 (Saccharomyces cerevisiae (strain ATCC 204508 / S288c) (Baker's yeast)) (UniProt P32657); test: ScCHD-1 Enzyme Inhibition Assay; type: functional; conditions: 30 µM; also: in the data most compounds retested in dose-response had high values
# Sequence of Chromo domain-containing protein 1 (Saccharomyces cerevisiae (strain ATCC 204508 / S288c) (Baker's yeast)) (P32657 whole entry, the tested form may be a part): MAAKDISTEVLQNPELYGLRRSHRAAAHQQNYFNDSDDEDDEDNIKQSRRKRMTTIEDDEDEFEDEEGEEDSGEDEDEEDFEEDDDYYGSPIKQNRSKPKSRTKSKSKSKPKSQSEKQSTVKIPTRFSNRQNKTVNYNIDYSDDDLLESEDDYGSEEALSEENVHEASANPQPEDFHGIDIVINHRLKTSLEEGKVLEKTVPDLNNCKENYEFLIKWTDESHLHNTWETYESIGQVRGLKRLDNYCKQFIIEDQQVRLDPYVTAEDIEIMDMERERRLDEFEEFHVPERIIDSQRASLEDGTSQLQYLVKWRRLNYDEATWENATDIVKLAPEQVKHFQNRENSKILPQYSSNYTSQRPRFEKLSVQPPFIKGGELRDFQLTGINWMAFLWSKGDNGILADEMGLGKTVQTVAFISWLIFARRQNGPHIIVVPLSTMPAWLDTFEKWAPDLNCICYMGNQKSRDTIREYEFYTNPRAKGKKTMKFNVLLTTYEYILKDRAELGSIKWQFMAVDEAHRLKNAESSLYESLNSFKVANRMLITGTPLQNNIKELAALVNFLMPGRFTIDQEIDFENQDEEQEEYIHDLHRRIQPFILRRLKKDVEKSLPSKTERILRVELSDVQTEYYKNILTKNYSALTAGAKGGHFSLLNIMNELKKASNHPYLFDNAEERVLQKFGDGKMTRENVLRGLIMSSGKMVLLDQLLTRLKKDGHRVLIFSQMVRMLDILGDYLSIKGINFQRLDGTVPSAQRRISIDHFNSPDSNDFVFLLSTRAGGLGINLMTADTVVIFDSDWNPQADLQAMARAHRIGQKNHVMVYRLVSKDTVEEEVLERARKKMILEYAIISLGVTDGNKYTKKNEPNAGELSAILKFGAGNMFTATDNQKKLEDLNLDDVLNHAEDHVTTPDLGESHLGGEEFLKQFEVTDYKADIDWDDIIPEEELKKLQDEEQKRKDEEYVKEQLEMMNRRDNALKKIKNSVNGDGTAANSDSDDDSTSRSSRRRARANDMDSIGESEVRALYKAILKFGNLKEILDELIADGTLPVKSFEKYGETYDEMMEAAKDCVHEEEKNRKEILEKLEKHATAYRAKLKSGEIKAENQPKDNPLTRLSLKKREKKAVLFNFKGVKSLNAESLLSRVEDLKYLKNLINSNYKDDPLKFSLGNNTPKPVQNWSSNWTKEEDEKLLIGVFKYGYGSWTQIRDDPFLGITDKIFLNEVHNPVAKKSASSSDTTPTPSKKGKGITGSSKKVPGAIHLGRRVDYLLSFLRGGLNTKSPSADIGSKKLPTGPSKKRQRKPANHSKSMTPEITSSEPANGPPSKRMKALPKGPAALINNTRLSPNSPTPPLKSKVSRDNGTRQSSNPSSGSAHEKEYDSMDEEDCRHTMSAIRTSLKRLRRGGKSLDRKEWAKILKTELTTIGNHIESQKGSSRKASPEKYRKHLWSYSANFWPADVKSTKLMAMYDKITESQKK
# Sequence of Sialic acid-binding Ig-like lectin 9 (Homo sapiens) (Q9Y336 whole entry): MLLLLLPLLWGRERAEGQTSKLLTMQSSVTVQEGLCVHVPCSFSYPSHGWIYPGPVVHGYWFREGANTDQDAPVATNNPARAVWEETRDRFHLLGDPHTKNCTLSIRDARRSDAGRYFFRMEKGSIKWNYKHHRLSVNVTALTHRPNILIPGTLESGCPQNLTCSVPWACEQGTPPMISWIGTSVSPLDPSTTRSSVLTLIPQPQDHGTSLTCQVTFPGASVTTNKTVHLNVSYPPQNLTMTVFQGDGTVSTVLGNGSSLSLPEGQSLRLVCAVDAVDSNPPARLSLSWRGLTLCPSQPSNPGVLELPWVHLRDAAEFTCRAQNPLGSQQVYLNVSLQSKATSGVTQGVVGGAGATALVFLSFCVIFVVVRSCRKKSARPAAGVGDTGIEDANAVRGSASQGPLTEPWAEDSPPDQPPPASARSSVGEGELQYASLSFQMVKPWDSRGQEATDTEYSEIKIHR
# Sequence of Protein translocase subunit SecA (Escherichia coli (strain K12)) (P10408 whole entry): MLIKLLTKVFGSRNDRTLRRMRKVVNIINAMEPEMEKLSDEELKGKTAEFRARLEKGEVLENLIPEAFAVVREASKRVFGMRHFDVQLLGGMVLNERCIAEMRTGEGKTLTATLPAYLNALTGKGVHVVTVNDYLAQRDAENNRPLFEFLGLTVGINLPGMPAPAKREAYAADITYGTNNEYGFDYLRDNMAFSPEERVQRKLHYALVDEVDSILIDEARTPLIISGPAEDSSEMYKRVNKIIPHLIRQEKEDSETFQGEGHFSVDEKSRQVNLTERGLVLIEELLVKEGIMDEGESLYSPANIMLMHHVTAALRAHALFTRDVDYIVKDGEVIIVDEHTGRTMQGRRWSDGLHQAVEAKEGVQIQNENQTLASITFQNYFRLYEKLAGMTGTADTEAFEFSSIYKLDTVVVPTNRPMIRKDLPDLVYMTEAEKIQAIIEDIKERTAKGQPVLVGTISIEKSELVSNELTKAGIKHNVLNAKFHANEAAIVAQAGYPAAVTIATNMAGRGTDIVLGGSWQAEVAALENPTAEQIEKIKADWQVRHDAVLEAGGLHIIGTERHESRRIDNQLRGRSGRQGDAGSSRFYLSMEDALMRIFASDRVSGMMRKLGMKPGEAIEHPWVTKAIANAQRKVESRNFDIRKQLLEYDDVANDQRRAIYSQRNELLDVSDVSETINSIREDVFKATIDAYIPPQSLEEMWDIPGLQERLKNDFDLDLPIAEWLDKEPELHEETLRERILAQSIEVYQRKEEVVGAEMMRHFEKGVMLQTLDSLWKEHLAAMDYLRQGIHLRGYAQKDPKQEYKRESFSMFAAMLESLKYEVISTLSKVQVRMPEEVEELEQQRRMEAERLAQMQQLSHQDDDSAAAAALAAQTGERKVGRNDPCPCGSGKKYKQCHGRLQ
Compound,Percent Effect [1] [%],Percent Effect [2] [%],Percent Effect [3] [%],Percent Effect [4] [%],Percent Effect (Trypanosoma cruzi) [%],Percent Effect [5] [%],Percent Effect [6] [%],Percent Effect (Homo sapiens) [%],Percent Effect [7] [%],Percent Effect [8] [%],Percent Effect [9] [%]
Cc1ccc(C(=O)N2CCCC2c2nnc3n2CCCCC3)o1 (stereo unspecified),0.332,-1.39,7.46,-3.27,-2.23,-11.9,6.84,-2.88,2.1,-5.13,-1.81
O=c1c2cnc(N3CCCCC3)nc2ccn1-c1ccccc1,-4.04,9.33,-3.82,-5.64,4.71,-7.22,15,8.11,2.12,10.3,-8.21
CCn1cnnc1CNC(=O)c1cc(Cl)ccc1OC,-2.18,8.86,8.8,-1.08,-2.56,3.66,11.2,7.84,9.38,15.2,-11.8
CCn1c(C)nnc1CN(C)C1CCN(Cc2cnc(C)cn2)C1 (stereo unspecified),-3.27,10.8,-13.9,0.873,-0.88,-2.73,7.81,16.2,8.6,18.5,-7
Cn1ccnc1COc1ccc(CO)cc1,-1.04,5.2,-1.87,-8.74,-5.06,8.19,6.59,36.8,3.88,14.6,-8.46
COCC1c2nnn(CC3CC3)c2CCN1C(=O)c1cccc(F)c1 (stereo unspecified),-5.76,0,-4.62,0.968,-4.59,-0.248,3,10,5.38,6.17,1.63
COCCN1CCOCC2(CCCN(Cc3ccc(C)o3)C2)C1 (stereo unspecified),-2.04,13.3,0.538,-2.47,5.6,-42.1,8.55,-12.1,3.12,2.5,-9.46
CCOc1ccc(Cl)cc1CNCCCn1ccnc1,-0.524,6.67,7.15,-7.03,-5.5,-9.68,19,11,-2.12,5.13,-11.2
Cc1cc(C)n(CC2CN(CCOc3cccc(C#N)c3)CCO2)n1 (stereo unspecified),-6.03,13.2,-3.15,-7.82,-1.21,-0.719,1.44,6.94,7.39,-6.17,-0.144
O=C(Nc1ccc(F)cc1F)Nc1c[nH]c(=O)[nH]c1=O,0.161,10.4,5.76,-2.96,-5.03,0.645,6.09,8.21,-1.06,3.85,-9.44
Cc1noc(C(C)C)c1C(=O)NS(=O)(=O)c1ccc(Cl)cc1,-5.93,2.63,7.93,1.74,3.8,0,17.9,9.23,6.38,7.79,3.02
CC(=O)N(Cc1ncc(C(C)C)o1)C1CCN(Cc2ncc[nH]2)C1 (stereo unspecified),-1,10.8,-3.5,-1.85,3.99,-3.14,5.21,6.45,13.9,25.6,-5.05
Cn1ncc2c(=O)[nH]c(CN3CCC(Cc4ccccc4)CC3)nc21,-4.67,10.5,-7.07,0.445,8.87,3.6,7.7,-0.345,9.36,25.9,-10.4
CC(C)C(C(=O)N1CCCN(Cc2nccn2C)CC1)N1CCCC1 (stereo unspecified),-1.38,21.6,-0.295,-3.06,-1.58,-2.77,10.6,20,2.97,13.4,-5.79
Cc1cnn(CCC(=O)N2CCCC(c3cc(C(N)=O)[nH]n3)C2)c1 (stereo unspecified),-1.91,5.41,-10.4,10.5,1.79,-2.4,-0.901,4.5,1.48,11.1,-7.36
O=C(NCc1cnc2n1CCN(CC1CC1)CC2)C1CCC1,-2.75,13.5,-7.3,21.4,4.79,18.1,7.47,-8.45,6.45,16.1,-4.7
